Measured values reported in PubChem BioAssay (NCATS).
Results filed as inconclusive are left out. Unmarked numbers belong to inactive results. Active and inactive are the calls of the source. The call rests on the fitted dose curve; in most records, active means well fitted inhibition curve with a large enough effect; inconclusive means small, poorly fitted or top-dose-only effect; inactive means flat fitted curve, though single readings scatter.

Assay: qHTS to identify inhibitors of the type 1 interferon - major histocompatibility complex class I in skeletal muscle: primary screen against the NCATS Pharmaceutical Collection (AID 1347407);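 further: luminescence of HiBiT knocked into endogenous HLA-B as interferon-induced MHC class I level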
Conditions: human skeletal muscle cells, IFN-b-induced MHC-I HiBiT luminescence, 24 h; series mostly up to 45.9 µM; activity change, negative = inhibition: at the top concentration
Outline: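 HLA-B HiBiT myoblasts, dexamethasone-free growth medium + 4 ng/ml IFN-b; compounds pinned 1 h after seeding, […] from 46 uM; 24 h, 37 C, 5% CO2; lytic HiBiT detection, 10 min RT, luminescence.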
On the % scale 0 is the no-effect control and ±100 the full control effect; potency means the concentration at half of the fitted maximal effect.

SMILES | activity change, negative = inhibition | Potency
CC(C)n1c(/C=C/[C@@H](O)C[C@@H](O)CC(=O)O)c(-c2ccc(F)cc2)c2ccccc21 | -21.8% | –
CCNC(=O)/C=C/c1cccc(Br)c1 | 1.9% | –
CCOC(=O)[C@@](C)(N)Cc1ccc(O)c(O)c1 | -5.79% | –
OCc1ccccn1 | -3.19% | –
CN1CCN(c2cc3c(cc2F)c(=O)c(C(=O)O)cn3-c2ccc(F)cc2)CC1 | -9.9% | –
CCOC(=O)C(C#N)=C(c1ccccc1)c1ccccc1 | -5.21% | –
Cc1nc(-c2ccc(Cl)cc2)oc1COC(C)(C)C(=O)O | -13.1% | –
CCCCCCCCCCCCOCCOCCOCCOCCOCCOCCOCCOCCOCCO | 4.8% | –
C[C@]12CCC(=O)C=C1C=C[C@@H]1[C@@H]2CC[C@@]2(C)[C@H]1CC[C@@]21CCC(=O)O1 | -3.38% | –
C[C@@]12C(=O)OC(=O)[C@]1(C)C1CCC2O1 | – | 13.3 µM (active)
CCCCCCCCCCCCCC(=O)OC(C)C | -5.68% | –
CN(C)CCOC(c1ccc(Cl)cc1)c1ccccn1 (stereo not drawn) | -6.74% | –
COc1cc(N)c(Cl)cc1C(=O)NC1CCN(Cc2ccccc2)CC1 | -3.26% | –
CN1CCc2cccc3c2[C@H]1Cc1ccc(O)c(O)c1-3 | -7.87% | –
CCN[C@@H]1C[C@H](N)[C@@H](OC2OC(CN)=CCC2N)[C@H](O)[C@H]1O[C@H]1OC[C@](C)(O)[C@H](NC)[C@H]1O (stereo partly drawn) | 4.01% [at 0.727 µM] | –
Cn1c(=O)c2[nH]c(Br)nc2n(C)c1=O | 0.593% | –
CCOC(=O)c1c(N)sc2c1CCN(Cc1ccccc1)C2 | -5.84% | –
CCCCCCCCCCCCCCC[C@H](O)[C@@H](N)CO | -7.12% | –
COc1ccc(C(Cl)=C(c2ccc(OC)cc2)c2ccc(OC)cc2)cc1 | -6.39% | –

SMILES | activity change, negative = inhibition | Potency
CC(C)Cn1cnc2c1c(=O)n(C)c(=O)n2C | 3.37% | –
OCCOCCN1CCN(C2=Nc3ccccc3Sc3ccccc32)CC1 | 7.02% | –
O=C(O)P(=O)(O)O | -1.51% | –
Cl/C(=C\n1cncn1)c1ccc(Cl)cc1Cl | 0.386% | –
CC(=O)OCC1=C(C(=O)O)N2C(=O)[C@@H](NC(=O)CSc3ccncc3)[C@H]2SC1 | -5.17% | –
CC(=O)Nc1ncc([N+](=O)[O-])s1 | 0.731% | –
Cc1cc(C)cc(OCC2CNC(=O)O2)c1 (stereo not drawn) | -1.52% | –
CC(=O)Nc1ccc(OC(=O)c2ccccc2OC(C)=O)cc1 | 5.71% | –
CN1CCN(CCC(=O)N2c3ccccc3Sc3ccc(C(F)(F)F)cc32)CC1 | -23.9% | –
NC(=O)n1c(O)c(C(=O)c2cccs2)c2cc(Cl)ccc21 | -28.2% | –
COP(=O)(OC)OC(c1ccc(Cl)cc1)P(=O)(OC)OC (stereo not drawn) | -5.56% | –
CC(C)Nc1cccnc1N1CCN(C(=O)c2cc3cc(NS(C)(=O)=O)ccc3[nH]2)CC1 | 13.4% | –
Nc1ccc(S(=O)(=O)NCc2ccccc2)cc1 | 5.85% | –
CCCCC(CC)COC(=O)c1ccc(N(C)C)cc1 (stereo not drawn) | 3.45% | –
COc1ccc(C(=O)c2ccccc2)c(O)c1 | -3.97% | –
C[C@H]1[C@H]2CC[C@H]3[C@@H]4CC=C5C[C@@H](N(C)C)CC[C@]5(C)[C@H]4CC[C@]23CN1C | -16.8% | –
O=[N+]([O-])c1cccc(S(=O)(=O)NCCNS(=O)(=O)c2cccc([N+](=O)[O-])c2)c1 | -8.23% | –
CN(Cc1ccc(C(C)(C)C)cc1)Cc1cccc2ccccc12 | -5.07% | –
CC(C)(C)NC[C@H](O)COc1cccc2c1CCCC2=O | 5.82% | –
